Data on 25 compounds can be found in PubChem BioAssay (NCI).

About 83,000 compounds went through this panel and 20% of them were active in at least one assay; those are over-represented in the sample as a whole.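 Activity criterion: percent growth below 10, measured after cells in 96-well plates were exposed to a single compound concentration for 48 hours.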 Values without a mark were called inactive. Active and inactive are the calls of the source.

The test system of the assay is HL-60(TB) leukemia. Briefly: NCI-60 one-dose screen, 48 h (100 = growth as untreated, 0 = no growth, -100 = all killed). As to conditions: 10 µM unless noted.
Regarding `COc1ccc(/C=C2\CN(Cc3cn(CCCNc4ccnc5cc(Cl)ccc45)nn3)C/C(=C\c3ccc(OC)cc3)C2=O)cc1`, the growth is 53.1%.

Regarding `CC(C)(C)c1ccc2oc(=O)n(SC(Cl)(Cl)Cl)c2c1`, the growth was 70.2%.

As to `CC1C(=O)c2ccccc2CC1C(=O)O` (stereo not given), the growth is 99.7%.

Turning to `CCN1CCN(c2cc(C)nc(N(CCCNc3ccnc4cc(Cl)ccc34)Cc3ccc4c(c3)OCO4)n2)CC1`, the growth is -67.3% (active).

As for `O=C(Cn1c[n+](CC(=O)c2ccc(-c3ccccc3)cc2)c2ccccc21)Nc1cccc2cccnc12`, the growth is -37.2% (active).

Consider `CCOC(=O)Nc1ccc(C(=O)/C=C/c2ccccc2)cc1`, for which the growth was 45.4%.

Take `COc1ccc(Nc2cc(NC(=O)CNc3cc(OC)c(Cl)c(OC)c3Cl)ncn2)cc1`: the growth was 75.1%.

Consider `O=C(/C=C\c1ccc(O)cc1)c1ccccc1`, for which the growth is 71.9%.

On to `COc1ccc(Nc2nc(Nc3cc(C)[nH]n3)c3cc(OC)c(OC)cc3n2)cc1`, for which the growth is -50.5% [20 µM] (active).

Consider `COc1ccc2c(CCCc3ccc(Cl)cc3Cl)c3[n+](cc2c1OC)CCc1cc2c(cc1-3)OCO2`, for which the growth was -41.4% (active).

With `COc1ccc(C(=O)CSc2nc(-c3cc(OC)ccc3OC)cc(-c3ccc(Cl)cc3)c2C#N)cc1`, the growth was 106%.

For the compound `[2H]c1cc2c(c([2H])c1F)/C(=C/c1[nH]c(C)c(C(=O)NCCN(CC)CC)c1C)C(=O)N2`, the growth is 4.9% (active).

For `COc1cc([C@@H]2c3cc4c(cc3C(O[C@@H]3O[C@@H]5CO[C@@H](c6cccs6)OC5[C@H](O)[C@H]3O)C3COC(=O)[C@@H]32)OCO4)cc(OC)c1O` (stereo not given in full), the growth is -21.7% (active).

As for `CCCC(=O)NC(c1ccc2c(c1)OCO2)c1cc(Cl)c2cccnc2c1O` (stereo not given), the growth was -19.5% (active).

For `COC(=O)C(C(C[N+](=O)[O-])c1ccccc1)=P(c1ccccc1)(c1ccccc1)c1ccccc1` (stereo not given), the growth was 80.5%.

With `CN(C)c1ccc(S(=O)(=O)O)cc1`, the growth was 128%.

For the compound `O=C(NCOC(O)C(Cl)(Cl)Cl)NCOC(O)C(Cl)(Cl)Cl` (stereo not given), the growth is 0.027% (active).

With `O=C1CN(CCN2CC(=O)NC(=O)C2)CC(=O)N1`, the growth is 88%.

For `CCOC(=O)CC1C(COC(=O)NC)OC(n2cnc3c(NC(=O)Nc4ccccc4)ncnc32)C1O[Si](C)(C)C(C)(C)C` (stereo not given), the growth was 23.5%.

For the compound `O=C(O)c1ccc(-c2nn(-c3ccc(C(F)(F)F)cc3)cc2CNc2ccc(Oc3ccccc3)cc2)cc1`, the growth was 35.5%.

For the compound `COc1cnc2c(c1)C(=O)c1c-2n(CCCN2CCNCC2)c(=O)c2cc(Cl)ccc12`, the growth was -44.9% (active).

With `O=c1ccn2c(n1)OC1CC2OC1COC(c1ccccc1)(c1ccccc1)c1ccccc1` (stereo not given), the growth is 89.2% [100 µM].

Regarding `C=C1C(=O)O[C@H]2[C@H]1CC/C(COC(=O)/C=C/C(=O)OC/C1=C/CC[C@@]3(C)O[C@H]3[C@H]3OC(=O)C(=C)[C@@H]3CC1)=C\CC[C@@]1(C)O[C@@H]21`, the growth is -23.6% (active).

As to `CC1=C(C/C=C(\C)CCC[C@H](C)CCC[C@H](C)CCCC(C)C)C(=O)c2ccccc2C1=O`, the growth is 105%.

On to `Cc1ccccc1-c1cc(Cc2ccc(F)cc2)c(=O)[nH]n1`, for which the growth is 54.2%.
